AHR activator – AHR activators, primary screen, cell-based, luminescence, luciferase reporter, human; Aryl hydrocarbon receptor (Homo sapiens), P35869; AHR-responsive luciferase reporter cells; activation, % at 5 µM; actives 2.5% (n = 320,000); AID 2796, 2010; in the data active = activation above about 47%;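 note: 0% = vehicle wells and 100% = reference agonist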
ADAM10 inh – human ADAM10 inhibitors, primary screen, biochemical, QFRET, HTS. Disintegrin and metalloproteinase domain-containing protein 10 (Homo sapiens), O14672. recombinant ADAM10, EDANS/DABCYL FRET peptide cleavage, 3 h. inhibition, % at 7 µM. actives 0.62% (n = 370,000);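 active = inhibition above a per-campaign cutoff equal to the mean of compounds falling between control-based bounds plus 3 SD, cut at about 20% in these data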;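 note: 0% = DMSO wells while the 100% control is not disclosed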
proKLK7 act – proKLK7 zymogen activators, primary screen, biochemical, fluorescence intensity; Kallikrein-7 (Homo sapiens), P49862; purified proKLK7, EDANS-DABCYL substrate fluorescence; 100% is mature enzyme control, 0% vehicle; activation, % at 7 µM; actives 0.9% (n = 370,000);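 active = activation above the mean of all tested compounds plus 3 SD, computed per campaign excluding outliers beyond control limits, cut at about 13% in these data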
Target sequence (P49862 whole entry, looked up): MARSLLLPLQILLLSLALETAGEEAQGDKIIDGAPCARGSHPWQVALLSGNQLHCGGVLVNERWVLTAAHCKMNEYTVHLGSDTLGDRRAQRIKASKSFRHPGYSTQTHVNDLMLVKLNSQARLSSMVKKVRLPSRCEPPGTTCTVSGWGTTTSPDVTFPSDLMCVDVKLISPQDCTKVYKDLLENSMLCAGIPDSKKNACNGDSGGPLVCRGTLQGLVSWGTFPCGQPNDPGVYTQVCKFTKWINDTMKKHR
ADAM17 inh – ADAM17 inhibitors, primary screen, biochemical, QFRET | Disintegrin and metalloproteinase domain-containing protein 17 (Homo sapiens), P78536 | recombinant ADAM17, EDANS/DABCYL FRET peptide cleavage | actives 0.83% (n = 370,000) | inhibition, % at 6.95 µM;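 active = inhibition above the mean of compounds lying between control limits plus 3 SD, set per campaign, cut at about 8.5% in these data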;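 note: 0% = DMSO-only wells as the low control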
rCAG RNA binder – binders of r(CAG) RNA repeats, primary screen, biochemical, fluorescence. inhibition, % at 3 µM. actives 1.3% (n = 370,000). r(CAG) RNA repeat, TO-PRO-1 dye displacement fluorescence. AID 651821, 2012;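 active = inhibition above the plate cutoff, the mean of all test compounds on that plate plus 3 SD, cut at about 35% in these data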;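 note: 0% = DMSO alone and 100% = 100 µM mitoxantrone as full dye displacement; higher means more dye released from RNA so lower well fluorescence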
GRIN3A LBD mod – binders of NR3A ligand-binding domain, primary screen, biophysical, differential scanning fluorimetry, uHTS; actives 2.5% (n = 340,000); Glutamate receptor ionotropic, NMDA 3A (GRIN3A) ligand-binding domain; Tm shift relative to glycine control, % at 25 µM; NR3A LBD differential scanning fluorimetry, Tm shift; 0% = protein alone, 100% = glycine-bound protein;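 active = melting temperature shift of at least 10% of the positive control shift, at one fixed dose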
rCAG binder conf – small molecules binding CAG repeat RNA – biochemical, fluorescence, confirmation; shares compounds with rCAG RNA binder; r(CAG) RNA repeat, TO-PRO-1 dye displacement fluorescence; inhibition, % at 3 µM; actives 70% (n = 4,300);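 active = inhibition above a per-plate cutoff, the mean inhibition of sample wells plus 3 SD, cut at about 35% in these data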;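 note: loss of TO-PRO-1 fluorescence as compound displaces dye from 1x1 AA loop RNA; 0% = DMSO only wells and 100% = 100 µM mitoxantrone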
dCAG dye counter – displacement of TO-PRO-1 from CAG DNA duplex, counter-screen for rCAG RNA repeat binder project, biochemical, fluorescence, TO-PRO-1 dye, d(CAG) DNA oligo | shares compounds with rCAG RNA binder | d(CAG) DNA oligo TO-PRO-1 dye displacement | inhibition, % at 3 µM | actives 94% (n = 4,300);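 active = inhibition above its plate's cutoff, the mean test-well inhibition plus 3 SD, cut at about 4.8% in these data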;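 note: 0% = DNA dye mix with DMSO and 100% = 100 µM mitoxantrone; hits displace the dye from DNA and so lower well fluorescence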
DNA CAG DR – inhibitors of DNA CAG/GTC TO-PRO-1 complex, dose response, counter-screen for rCAG RNA repeat binder project, biochemical, fluorescence, TO-PRO-1 dye; AID 686960, 2013; DNA CAG/GTC duplex TO-PRO-1 dye displacement fluorescence; actives 20% (n = 250); shares compounds with rCAG RNA binder; IC50, µM; in the data active = IC50 below about 10 µM
An asterisk follows results filed as active; i = inactive; . = no result shown. An excerpt weighted towards active compounds, which were near 7% of everything screened.

SMILES | AHR activator | ADAM10 inh | proKLK7 act | ADAM17 inh | rCAG RNA binder | GRIN3A LBD mod | rCAG binder conf | dCAG dye counter | others
CCn1c2ccccc2c2cc(NC(=O)c3ccccc3-c3ccccc3C(=O)O)ccc21 | 0.8 | 2.9 | -0.7 | 3.5 | 75.2* | -5.4 | 65.1* | 25.5*
On1onc2c3cc(-c4ccccc4)nc3ccc21 | 8.7 | 16.7 | 0.6 | 8.1 | 41.0* | 37.1* | 11.5 | 5.0*
Cc1ccc(S(=O)(=O)N2[C@@H](c3ccccc3F)C(C(=O)O)=CC[C@H]2c2cccs2)cc1 | 0.1 | -0.9 | 0.1 | -1.8 | 45.2* | 0.9 | 46.4* | 12.1*
O=C(O)Cc1sc(Nc2ccc(Cl)cc2)nc1-c1cccs1 | . | 0.7 | 0.0 | 1.9 | 57.8* | 4.5 | 53.8* | 29.3* | DNA CAG DR=5.96*
CC(=O)Nc1ccc(C=NNc2ccc(S(=O)(=O)Nc3ccccc3C(=O)O)cc2[N+](=O)[O-])cc1 | -2.2 | 13.2 | 0.3 | 4.6 | 88.5* | 22.5* | 91.8* | 73.7*
O=C(CSC(=S)N1CCCC1)Nc1ncc(Cl)cc1Cl | 0.5 | -9.4 | -0.3 | -1.4 | -1.9 | 0.2 | . | .
O=C(CSc1nc2ccccc2c(=O)[nH]1)c1cccs1 | 5.9 | 0.8 | -0.3 | -1.2 | 4.5 | -0.3 | . | .
COC(=O)c1sc(-c2ccc(Cl)cc2)cc1NC(=O)c1ccccc1C(=O)O | 8.1 | -37.7 | -0.1 | -19.1 | 70.5* | 3.0 | 80.0* | 46.0*
CCCc1cc(C(=O)Nc2cccc(-c3nn[nH]n3)c2)sc1C | . | -11.8 | -0.5 | -4.5 | 39.8* | . | 35.4* | 8.5*
COc1ccc(CNC(=O)C[C@H]2C[C@H](C(=O)N(C(C)C)C(C)C)[C@@]3(C)c4[nH]c5cc(CCC(=O)N(C)C)ccc5c4CCN3C2=O)cc1OC | . | -1.2 | 2.3 | -1.6 | 0.4 | 0.8 | . | .
CS(=O)(=O)c1ccc(-c2nnc(NC(=O)c3ccc(S(=O)(=O)N4CCCC4)cc3)o2)cc1 | 0.0 | -1.8 | 0.0 | -1.9 | 35.8* | 0.4 | 15.8 | 4.7*
O=C(O)c1ccc(Nc2nc(-c3ccccc3)nc3ccccc23)cc1 | 12.8 | -49.5 | -0.9 | -14.6 | 36.6* | 4.3 | 22.8 | 5.5*
CCCCCCn1cc(CN2CC=CS2(=O)=O)nn1 | . | 0.7 | -0.2 | -2.8 | -1.1 | . | . | .
COC(=O)[C@]12C[C@H](CC(=O)N3CCN(C(=O)C4CC4)CC3)C(=O)N(Cc3ccc(Cl)cc3Cl)C1=C[C@H](C1CCCC1)O[C@@H]2C | . | 4.8 | 0.7 | 0.4 | 8.9 | . | . | .
O=S1(=O)CC2c3ccccc3CCN2CN1CCc1ccccc1 (stereo not given) | . | -1.5 | -0.1 | 0.5 | -0.1 | . | . | .
COC(=O)N1C[C@H](OC(=O)c2ccc(-c3ccccc3)cc2)[C@H]2C[C@@H]1c1ccccc1O2 | . | -8.7 | 0.2 | -4.0 | 0.7 | . | . | .
S=c1[nH]nc(COc2ccccc2)n1/N=C/c1ccccc1Br | 3.1 | 2.8 | 0.1 | 0.3 | 38.4* | -10.2 | 38.2* | 8.4*
COc1ccc(NC(=O)c2ccccc2)cc1NS(=O)(=O)c1ccc(F)cc1 | 38.9 | -1.5 | -0.4 | -0.1 | 4.7 | -2.6 | . | .
